From PubChem BioAssay AID1159580 (chemical genetic matrix, 2015)
Several values for one entry are separate records, joined by “and”; a condition that tells them apart may be missing. Equal entries are not always repeated. Screen size: about 5,500 compounds; about 2,000 (36%) were called active. Not shown: some 18% with an inconclusive outcome. Rule as the data show it: active = normalized growth mostly below about 0.91 (no sharp cut-off); inconclusive = no clear call, values can overlap the other calls; inactive = mostly above about 0.92. This is one part of the list.

Assay: chemical genetic growth profiling, strain panel (AID 1159580);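 also: tested at 20 µM; growth read once vehicle control cultures reached saturation at 30 °C; 1 = growth at the plate median or of vehicle wells; lower values mean less growth of the strain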
Details: S. cerevisiae deletion strains, growth OD

Measured: normalized growth

COc1cc(/C=C/C(=O)O)ccc1O
inactive: locus YAL021C, strain ccr4, stronger effect = lower value 1 | locus YAL026C, strain drs2, stronger effect = lower value 1.01 | locus YAL030W, strain snc1, stronger effect = lower value 1.01 | locus YBL061C, strain skt5, stronger effect = lower value 1.01 | locus YBR009C, strain hhf1, stronger effect = lower value 1.02 | locus YBR021W, strain FUR4, stronger effect = lower value 1.01 | locus YBR023C, strain chs3, stronger effect = lower value 1.01 | locus YBR171W, strain sec66, stronger effect = lower value 1.01 | locus YBR229C, strain ROT2, stronger effect = lower value 1.01 | locus YBR231C, strain swc5, stronger effect = lower value 1.01 | locus YBR279W, strain paf1, stronger effect = lower value 1.01 | locus YCL011C, strain gbp2, stronger effect = lower value 1.01 | locus YCL016C, strain dcc1, stronger effect = lower value 1.01 | locus YCL029C, strain bik1, stronger effect = lower value 0.977 | locus YCL061C, strain MRC1, stronger effect = lower value 1.02 | locus YCL069W, strain vba3, stronger effect = lower value 0.998 | locus YCR088W, strain abp1, stronger effect = lower value 1.01 | locus YDL005C, strain med2, stronger effect = lower value 1.02 | locus YDL035C, strain GPR1, stronger effect = lower value 1.01 | locus YDL040C, strain nat1, stronger effect = lower value 1 | locus YDL074C, strain BRE1, stronger effect = lower value 1 | locus YDL101C, strain DUN1, stronger effect = lower value 1.02 | locus YDL185W, strain tfp1, stronger effect = lower value 0.971 | locus YDL192W, strain arf1, stronger effect = lower value 0.986 | locus YDR001C, strain nth1, stronger effect = lower value 1.01 | locus YDR069C, strain doa4, stronger effect = lower value 1.03 | locus YDR101C, strain arx1, stronger effect = lower value 0.961 | locus YDR137W, strain rgp1, stronger effect = lower value 1.01 | locus YDR150W, strain NUM1, stronger effect = lower value 1 | locus YDR159W, strain sac3, stronger effect = lower value 0.98 | locus YDR162C, strain NBP2, stronger effect = lower value 0.992 | locus YDR195W, strain ref2 0.966 | locus YDR297W, strain sur2, stronger effect = lower value 1.01 | locus YDR318W, strain mcm21, stronger effect = lower value 0.997 | locus YDR334W, strain swr1, stronger effect = lower value 1.01 | locus YDR335W, strain msn5, stronger effect = lower value 1.01 | locus YDR388W, stronger effect = lower value 0.979 | locus YDR392W, strain spt3, stronger effect = lower value 0.985 | locus YDR502C, strain sam2, stronger effect = lower value 0.984 | locus YEL003W, strain gim4, stronger effect = lower value 1 | locus YEL037C, strain rad23, stronger effect = lower value 1.01 | locus YEL061C, strain CIN8 (second series), stronger effect = lower value 1.01 | locus YEL061C, strain CIN8, stronger effect = lower value 0.972 | locus YER015W, strain faa2, stronger effect = lower value 1.01 | locus YER016W, strain bim1, stronger effect = lower value 1 | locus YER110C, stronger effect = lower value 0.981 | locus YER111C, strain swi4, stronger effect = lower value 1.01 | locus YER155C, strain BEM2 (second series), stronger effect = lower value 0.999 | locus YER155C, strain BEM2, stronger effect = lower value 1 | locus YER167W, strain BCK2, stronger effect = lower value 0.973 | locus YFR010W, strain ubp6, stronger effect = lower value 1.01 | locus YGL078C, strain dbp3, stronger effect = lower value 0.983 | locus YGL086W, strain mad1, stronger effect = lower value 0.952 | locus YGL167C, strain pmr1, stronger effect = lower value 1.01 | locus YGL173C, strain kem1, stronger effect = lower value 1.01 | locus YGL227W, strain vid30, stronger effect = lower value 1.01 | locus YGL240W, strain doc1, stronger effect = lower value 1.02 | locus YGL248W, strain PDE1, stronger effect = lower value 1.02 | locus YGL253W, strain hxk2, stronger effect = lower value 0.997 | locus YGR135W, strain pre9, stronger effect = lower value 0.995 | locus YGR252W, strain gcn5, stronger effect = lower value 1.07 | locus YHR013C, strain ard1, stronger effect = lower value 0.996 | locus YHR027C, strain rpn1, stronger effect = lower value 1 | locus YHR030C, strain SLT2, stronger effect = lower value 0.993 and 1.02 | locus YHR079C, strain IRE1 (second series), stronger effect = lower value 0.972 | locus YHR079C, strain IRE1, stronger effect = lower value 1.05 | locus YHR094C, strain hxt1, stronger effect = lower value 0.966 | locus YHR129C, strain ARP1, stronger effect = lower value 1 | locus YHR142W, strain chs7, stronger effect = lower value 1.01 | locus YHR200W, strain rpn10, stronger effect = lower value 0.989 | locus YIL066C, strain RNR3, stronger effect = lower value 1 | locus YIL073C, strain SPO22, stronger effect = lower value 0.99 | locus YIL125W, strain kgd1, stronger effect = lower value 0.968 | locus YIR030C, strain dcg1, stronger effect = lower value 0.983 | locus YJL092W, strain hpr5, stronger effect = lower value 1.01 | locus YJL095W, strain BCK1 (second series), stronger effect = lower value 1.01 | locus YJL095W, strain BCK1, stronger effect = lower value 1.03 and 1 | locus YJL115W, strain asf1, stronger effect = lower value 1.01 | locus YJL129C, strain trk1, stronger effect = lower value 1.01 | locus YJL134W, strain LCB3, stronger effect = lower value 0.999 | locus YJL154C, strain vps35, stronger effect = lower value 1 | locus YJL164C, strain tpk1, stronger effect = lower value 1 | locus YJL166W, strain qcr8, stronger effect = lower value 1.02 | locus YJL168C, strain set2, stronger effect = lower value 0.984 | locus YJL187C, strain SWE1 (second series), stronger effect = lower value 1.01 | locus YJR043C, strain POL32, stronger effect = lower value 1.03 | locus YJR066W, strain TOR1, stronger effect = lower value 0.995 | locus YKL009W, strain mrt4, stronger effect = lower value 1.01 | locus YKL068W, stronger effect = lower value 0.974 | locus YKL085W, strain MDH1 (second series), stronger effect = lower value 0.977 | locus YKL085W, strain MDH1, stronger effect = lower value 0.977 | locus YKL160W, strain elf1, stronger effect = lower value 1.01 | locus YKL190W, strain CNB1, stronger effect = lower value 0.995 | locus YKR001C, strain vps1, stronger effect = lower value 0.967 | locus YKR026C, strain gcn3, stronger effect = lower value 1.02 | locus YKR091W, strain srl3, stronger effect = lower value 1.01 | locus YLL001W, strain dnm1, stronger effect = lower value 1.01 | locus YLL026W, stronger effect = lower value 1.01 | locus YLL041C, strain sdh2, stronger effect = lower value 1.01 | locus YLR027C, strain aat2, stronger effect = lower value 1.01 | locus YLR039C, strain RIC1, stronger effect = lower value 0.99 | locus YLR058C, strain SHM2, stronger effect = lower value 1.01 | locus YLR102C, strain apc9, stronger effect = lower value 0.98 | locus YLR113W, strain HOG1, stronger effect = lower value 0.958 | locus YLR221C, strain rsa3, stronger effect = lower value 1.01 | locus YLR258W, strain gsy2, stronger effect = lower value 1.01 | locus YLR262C, strain YPT6 (second series), stronger effect = lower value 1.01 | locus YLR262C, strain YPT6, stronger effect = lower value 1.01 | locus YLR268W, strain sec22, stronger effect = lower value 0.967 | locus YLR320W, strain mms22, stronger effect = lower value 1 | locus YLR330W, strain CHS5, stronger effect = lower value 1.01 | locus YLR342W, strain FKS1 (second series), stronger effect = lower value 1.02 | locus YLR342W, strain FKS1, stronger effect = lower value 1.02 | locus YLR357W, strain rsc2, stronger effect = lower value 1.01 | locus YLR370C, strain arc18, stronger effect = lower value 1.02 | locus YLR371W, strain rom2, stronger effect = lower value 0.936 | locus YLR384C, strain iki3, stronger effect = lower value 1.01 | locus YLR418C, strain cdc73, stronger effect = lower value 0.968 | locus YML016C, strain PPZ1, stronger effect = lower value 1.01 | locus YML032C, strain rad52, stronger effect = lower value 1.01 | locus YML120C, strain ndi1, stronger effect = lower value 1 | locus YML124C, strain tub3, stronger effect = lower value 0.984 | locus YMR058W, strain fet3, stronger effect = lower value 1.02 | locus YMR078C, strain ctf18, stronger effect = lower value 0.984 | locus YMR125W, strain sto1, stronger effect = lower value 1 | locus YMR129W, stronger effect = lower value 1.01 | locus YMR205C, strain PFK2, stronger effect = lower value 1.01 | locus YMR223W, strain ubp8, stronger effect = lower value 1.01 | locus YMR231W, strain pep5, stronger effect = lower value 1.01 | locus YMR263W, strain SAP30, stronger effect = lower value 1 | locus YMR307W, strain GAS1, stronger effect = lower value 0.99 | locus YNL067W, strain RPL9B, stronger effect = lower value 1 | locus YNL071W, strain lat1, stronger effect = lower value 1 | locus YNL183C, strain NPR1, stronger effect = lower value 1 | locus YNL209W, strain ssb2, stronger effect = lower value 1.01 | locus YNL233W, strain BNI4, stronger effect = lower value 1.01 | locus YNL248C, strain rpa49, stronger effect = lower value 1.01 | locus YNL250W, strain rad50, stronger effect = lower value 0.995 | locus YNL271C, strain bni1, stronger effect = lower value 1 | locus YNL298W, strain CLA4, stronger effect = lower value 0.981 | locus YNL307C, strain MCK1, stronger effect = lower value 0.977 | locus YNL322C, strain KRE1 (second series), stronger effect = lower value 1.01 | locus YNL322C, strain KRE1, stronger effect = lower value 0.999 | locus YNR049C, strain mso1, stronger effect = lower value 1.01 | locus YNR052C, strain pop2, stronger effect = lower value 0.991 | locus YOL012C, strain htz1 0.646 | locus YOL147C, strain pex11, stronger effect = lower value 0.969 | locus YOR001W, strain rrp6, stronger effect = lower value 1.06 | locus YOR061W, strain CKA2, stronger effect = lower value 1.01 | locus YOR069W, strain VPS5, stronger effect = lower value 0.995 | locus YOR070C, strain gyp1, stronger effect = lower value 1.01 | locus YOR080W, strain dia2, stronger effect = lower value 1.01 | locus YOR083W, strain WHI5, stronger effect = lower value 1.02 | locus YOR106W, strain vam3, stronger effect = lower value 1.03 | locus YOR136W, strain idh2, stronger effect = lower value 0.974 | locus YOR144C, strain elg1, stronger effect = lower value 0.977 | locus YOR184W, strain ser1, stronger effect = lower value 1.01 | locus YOR231W, strain MKK1, stronger effect = lower value 1.03 | locus YOR265W, strain rbl2, stronger effect = lower value 1 | locus YOR270C, strain vph1, stronger effect = lower value 0.994 | locus YOR290C, strain snf2, stronger effect = lower value 1.01 | locus YOR316C, strain cot1, stronger effect = lower value 0.981 | locus YPL051W, strain arl3, stronger effect = lower value 1.01 | locus YPL078C, strain atp4, stronger effect = lower value 1.02 | locus YPL106C, strain sse1, stronger effect = lower value 1.01 | locus YPL240C, strain hsp82, stronger effect = lower value 1.02 | locus YPL241C, strain CIN2, stronger effect = lower value 0.999 | locus YPL256C, strain CLN2, stronger effect = lower value 1 | locus YPR119W, strain clb2, stronger effect = lower value 0.975 | locus YPR141C, strain kar3, stronger effect = lower value 0.975 | locus YPR163C, strain tif3, stronger effect = lower value 0.977 | locus YPR167C, strain met16, stronger effect = lower value 0.992 | strain wtn01, stronger effect = lower value 0.968
